Measurements taken from the supplement of paper PMC10981050.
Where “and” joins values, the source holds several entries; their conditions need not be identical. Identical values can stand only once.

Key:
Assay in all cases: cell viability relative to vehicle control; higher = less cytotoxic
Conditions in all cases: 10 µM
K562 = system: K562
Outline: (§1)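 Screening covered the Selleck bioactive, kinase and epigenetic probe libraries, less identity-inconsistent compounds, on CRISPR-edited mutant clones and isogenic wild-type clones of four leukaemia lines. Cells, at 2000 per well in 50 µL medium, received a single 10 µM acoustically dispensed dose. After 48 h the supernatant was removed and CellTiter-Glo luminescence was read. Viability was analysed in Genedata Screener as percent of the on-plate vehicle control.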

MARIMO = system: MARIMO
Outline: as §1

MOLM14 = system: MOLM14
Outline: as §1

OCI-AML2 = system: OCI-AML2
Outline: as §1

SMILES | cell viability (K562; SRSF2 genotype: SRSF2 P95H/wt) | cell viability (K562; SRSF2 genotype: SRSF2 wt/wt) | cell viability (MARIMO; SRSF2 genotype: SRSF2 P95H/wt) | cell viability (MARIMO; SRSF2 genotype: SRSF2 wt/wt) | cell viability (MOLM14; SRSF2 genotype: SRSF2 P95H/wt) | cell viability (MOLM14; SRSF2 genotype: SRSF2 wt/wt) | cell viability (OCI-AML2; SRSF2 genotype: P95H/wt) | cell viability (OCI-AML2; SRSF2 genotype: wt/wt)
O=C(O)CCNc1cc(N2CCc3ccccc3CC2)nc(-c2ccccn2)n1 | 108% and 104% | 99.5% | 102% | 107% | 108% | 107% | 106% | 111%
COc1cc2nccc(Oc3ccc(NC(=O)NC4CC4)c(Cl)c3)c2cc1C(N)=O [E7080 (Lenvatinib)] | 63.7% and 82.7% | 67.5% | 83.9% | 89.3% | 34.6% | 28.1% | 50.9% | 56.1%
Cc1ccc(C(=O)N(CCCN)[C@@H](c2oc3cc(Cl)ccc3c(=O)c2Cc2ccccc2)C(C)C)cc1 | 0.65% and 0.76% | 0.52% | 0.39% | 0.45% | 0.45% | 0.45% | 0.35% | 0.4%
CSc1cccc(Nc2ncc3cc(-c4c(Cl)cccc4Cl)c(=O)n(C)c3n2)c1 | 6.76% and 14.3% | 9.82% | 34.3% | 65.4% | 26.6% | 31.6% | 12.8% | 20.9%
C/C1=C\CC[C@]23O[C@H]2[C@@H](OC3=O)c2c(C)coc2C1 [Linderane] | 109% and 104% | 112% | 104% | 99.6% | 117% | 108% | 103% | 101%
COc1cccc(-c2cc(=O)c3ccccc3o2)c1N | 95.9% and 95.1% | 95.6% | 69.9% | 61.9% | 99.5% | 109% | 73.1% | 58%
CO/N=C(\C(=O)N[C@@H]1C(=O)N2C(C(=O)O)=CCS[C@H]12)c1csc(N)n1 [Ceftizoxime] | 99.2% and 101% | 110% | 96.1% | 98.9% | 104% | 103% | 111% | 98.5%
Cc1cc([C@@H](C)Nc2ccccc2C(=O)O)c2nc(N3CCOCC3)cc(=O)n2c1 | 88.7% and 86.4% | 89.2% | 66.9% | 66.3% | 49.6% | 48.3% | 49.8% | 56.1%
CS(=O)(=O)N1CCc2c(-c3cnc(N)nc3)nc(N3CCOCC3)nc21 | 56.4% and 67% | 66.8% | 53.6% | 42.5% | 34.2% | 35.9% | 17.8% | 25.3%
C=C1C2CCC(C2)C1(C)CCC=C(C)CO (stereo not given) [Santalol] | 106% and 103% | 98.6% | 105% | 94.3% | 106% | 104% | 102% | 101%
